Compound activity deposited in PubChem by The Scripps Research Institute Molecular Screening Center.
hgDAF-12 ag: H. glycines DAF-12 receptor agonists, primary screen, cell-based, luminescence, HEK293, GAL4 fusion, UAS-luciferase. Nuclear hormone receptor DAF-12 (Heterodera glycines), GAL4 fusion. HEK293 GAL4-hgDAF12 UAS-luciferase reporter, agonist luminescence; normalized to butyrate control. activation, % at 6.8 µM. hit rate 1.8% among 370,000. AID 687014, 2013;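 active = activation above a cutoff set at the mean of all screened compounds plus 3 SD, cut at about 10% in these data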;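 also: 0% = DMSO wells and 100% = sodium butyrate wells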
ssDAF-12 act: S. stercoralis DAF-12 nuclear receptor activators, primary screen, cell-based, luminescence, HEK293, GRIP1 co-expression, lit1-tk-luc; HEK293 ssDAF-12/GRIP1 lit1-tk-luc reporter; % of 3 µM dafachronic acid response; activation, % at 6.8 µM; hit rate 1% among 370,000; AID 652126, 2013;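 active = activation above the mean over all tested compounds plus 3 SD, cut at about 0.9% in these data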;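 also: 0% = DMSO-only wells and 100% = 3 µM delta7-dafachronic acid wells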
DAX1 inh: DAX1 (NR0B1) inhibitors on StAR promoter, primary screen, cell-based, luminescence, SF-1 (NR5A1), full-length DAX-1; inhibition, % at 6.8 µM; hit rate 1.1% among 370,000; HEK293T StAR-luciferase reporter, SF-1/DAX-1 repression relief;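 active = inhibition above the mean over all tested compounds plus 3 SD, cut at about 3.6% in these data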;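 also: 0% = DAX-1 cells with DMSO and 100% = cells lacking DAX-1 with DMSO; higher inhibition means more luminescence from relief of DAX-1 repression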
hcDAF12 agonist: H. contortus DAF-12 nuclear receptor activators, primary screen, cell-based, luminescence, HEK293, lit1-tk-luc reporter; activation, % at 6.8 µM; hit rate 1.4% among 370,000; AID 652067, 2013; HEK293 hcDAF-12 lit1-tk-luc reporter; 0% DMSO, 100% Δ7-dafachronic acid;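 active = activation above the mean of all tested compounds plus 3 SD, cut at about 5.5% in these data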;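 also: 100% = response to 3 µM Δ7-dafachronic acid high control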
SMARCA2 act: SMARCA2 (BRM) function activators, primary screen, cell-based, luminescence, high throughput | hit rate 1% among 370,000 | MG213 cells, MMTV-luciferase reporter, dexamethasone, overnight | activation, % at 9.1 µM | AID 652017, 2013; in the data active = activation above about 7.8%;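 also: 0% = vehicle wells and 100% = reference activator wells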
Numbers without * were called inactive; · = no result given. Compounds with a hit are over-represented: about 4.2% of the library has one in this group of screens.

SMILES | hgDAF-12 ag | ssDAF-12 act | DAX1 inh | hcDAF12 agonist | SMARCA2 act
CC1CCN(C(=O)c2cc(-c3ccc4c(c3)OCO4)on2)CC1 | 12* | 0 | 2 | 4 | 7
COc1cccc(NC(=O)c2ccccc2-c2ccccc2C(=O)O)c1 | 0 | -1 | 1 | 6.0* | -4
COc1ccc(C2CC(c3ccccc3)=NN2c2ccc(N)cc2)cc1 (stereo not drawn) | 11* | 0 | 2 | 3 | 5
O=C(COc1ccccc1)NCC(=O)Nc1ccncc1 | 11* | -1 | 0 | 1 | 3
CCOC(=O)c1cnn2c(C)cc(-c3ccccc3)nc12 | 7 | 0 | 2 | 4 | 7.9*
O=C(NC(=O)c1ccccc1O)c1ccc2c(c1)CCO2 | 12* | 1.0* | 2 | 4 | 6
Cc1nn(C)cc1/C=C/C(=O)c1cccs1 | 12* | 0 | 1 | 1 | 4
COC(=O)[C@]1(C)N[C@H](CN(C)C(=O)c2ccccc2)[C@@H]2C(=O)N(Cc3ccccc3)C(=O)[C@@H]21 | 2 | -1 | 0 | 2 | 0
Cc1cccc(-n2ncc3c(N4CCOCC4)ncnc32)c1 | 2 | -1 | 3 | 0 | -3
COc1ccc(/C=C/S(=O)(=O)NCc2ccccc2)c(CNC(=O)OC(C)(C)C)c1 | -1 | -2 | -1 | -1 | -2
CCCCn1c(O)c(/C=C2\C=Nc3ccccc32)c(=O)[nH]c1=O | 4 | 0 | 0 | 6.0* | -2
CCn1c(C)nc2cc(C(=O)NNC(=S)Nc3ccc(F)cc3)ccc21 | 10 | 0 | 3.7* | 1 | 2
COc1ccc(C(=O)N/N=C/c2ccc(SC)cc2)cc1 | 11* | -1 | 0 | -2 | -2
Cc1ccc(NC(=O)c2ncn(CCCNCC3CCCCC3)n2)cc1C | 7 | 0 | 3.9* | -1 | -1
Cc1cccc(N(C(=O)CCC(=O)Nc2cc(C)on2)C(C(=O)NC2CCCC2)c2ccc(C)o2)c1 (stereo not drawn) | 4 | 2.2* | 1 | -1 | -3
NC(=S)Cc1nc2n(n1)Cc1ccccc1-2 | 1 | -2 | 1 | 0 | -1
O=C(N1CCOCC1)N1CCN(c2nc(-c3ccccc3)cs2)CC1 | 2 | -1 | 0 | 0 | 6
COc1cc(/C=N/n2c(-c3cc(-c4ccccc4)n[nH]3)n[nH]c2=S)ccc1OCc1ccccc1 | 7 | 0 | 1 | 0 | 4
CC(C)(C)S(=O)N1C[C@@H]2CC(=O)C(CCO)=C2[C@H]1CCO (stereo partly drawn) | 0 | -2 | -1 | -1 | -5
CSc1ccc(C(c2c(C(=O)O)[nH]c3ccccc23)c2c(C(=O)O)[nH]c3ccccc23)cc1 | 0 | -1 | 0 | 5.6* | 2
Cc1ccc(-c2nc3ccc(Cl)cn3c2Cc2ccsc2)cc1 | 13* | 0 | 4.2* | 3 | -1
COc1ccc(C)c2sc(N(CCN(C)C)C(=O)/C=C/c3cccs3)nc12 | 1 | 1.2* | 0 | 6.1* | -1
CCc1ccc(NC(=S)N2CCCCCCC2)cc1 | 11* | 0 | 3 | 0 | 0
CCCCCCCCN1C(=O)[C@@H](CC(=O)NCC2CCCCC2)C[C@@]2(C(=O)OC)C1=C[C@H](C(C)C)O[C@@H]2C1CC1 | 4 | 0 | 1 | 1 | -3
O=C(N/N=C/c1ccccn1)c1cc(-c2ccccc2Cl)n[nH]1 | 0 | -1 | 0 | 0 | 1
SMILES | hgDAF-12 ag | ssDAF-12 act | DAX1 inh | hcDAF12 agonist | SMARCA2 act
O=C(Nc1ccccc1F)c1coc(=O)c(Br)c1 | 4 | 0 | 0 | -2 | 1
Cc1c(C(=O)N2CCc3ccccc32)oc2c1C(=O)CC(C)(C)C2 | 8 | 1 | 4.0* | 4 | 5
Nc1nc(-c2ccccc2)c(N=Nc2ccc(Cl)cc2)s1 | 0 | 1.2* | 0 | 3 | -1
Cc1ccccc1NC(=O)N(C)[C@H]1C[C@H]2c3[nH]c4c(-c5ccccc5)cccc4c3CCN2C(=O)[C@H]1[C@H](C)O | 2 | 0 | -1 | 0 | 3
O=C(Nc1ccc(Cl)cc1)Nc1cccc(C(=O)O)c1 | 12* | -1 | 3 | 5 | 7
COc1c(C)cc(C(O)c2ncc(-c3cccc(F)c3)[nH]2)cc1C (stereo not drawn) | 3 | -1 | 0 | 0 | -1
COc1ccc(C(=O)c2c[nH]c3ccccc23)cc1 | 11* | 1 | 3 | 4 | 3
C=CCc1ccc(OCCCCN2CC(C)CC(C)C2)c(OC)c1 (stereo not drawn) | -3 | -2 | 0 | -1 | -5
CC(=O)Nc1ccc(OCc2nnc(-c3ccc(Cl)cc3)o2)cc1 | -1 | -1 | 1 | -2 | 1
FC(F)(F)c1ccccc1Cc1c(-c2cccc(Br)c2)nc2c3ccccc3ccn12 | 9 | 1.4* | 1 | 5.8* | 5
CCc1ccc(C(=O)NC(=S)Nc2ccc3c(c2)OCCO3)cc1 | 12* | 0 | 3 | 3 | 2
CCc1ccccc1NC(=O)[C@@H]1CCCN1S(=O)(=O)c1cccc2cccnc12 | -4 | -2 | · | -3 | ·
CCCCC(=O)N[C@H]1CC[C@@]23CCCN2C(=O)CCC[C@H]3[C@H]1C | 2 | -2 | · | 0 | ·
COC(=O)C1CN(CCc2ccccc2)CCS(=O)(=O)N1Cc1ccc(OC)cc1 (stereo not drawn) | -1 | 0 | 0 | 2 | -1
COc1ccc(N2C(=O)CC(Sc3nc(C)cc(C)n3)C2=O)cc1OC (stereo not drawn) | 1 | -1 | 0 | 1 | 1
O=C(COc1ccccc1)NNc1nc2ccccc2s1 | -9 | -2 | -2 | -3 | -7
COc1cccc(C2CNC3(CCCC(C)C3)c3[nH]c4ccccc4c32)c1OC (stereo not drawn) | 1 | -1 | 0 | -1 | 0
Cc1cccc(/C(N)=N/OC(=O)c2ccncc2)c1 | 16* | 0 | 9.4* | 3 | 5
COc1cccc(NC(=O)CN(C)C(=O)c2cc3c(s2)CCCC3)c1 | 3 | 0 | 3.7* | 4 | -1
COCCNC(=O)C1(C)CCCN(C(=O)c2ccccc2C(F)(F)F)C1 (stereo not drawn) | 0 | -1 | 0 | -1 | -1
C/C(=N/NC(=O)c1ccc(Br)o1)C(C)C | 11* | -1 | 2 | 2 | 2
Cc1ccc2cccc(NC(=S)NC(=O)c3ccccc3)c2n1 | 2 | 1.0* | 0 | 5.7* | -1
CC1(C)OC(=O)C2=C(C[C@@H](C3CCCC3)O[C@H]2c2ccc(Cl)cc2)O1 | -1 | -1 | 0 | 0 | -1
Cc1ccc(-n2c(SCC(=O)c3ccc(Br)cc3)nnc2-c2ccncc2)cc1 | -2 | -2 | -1 | -3 | -3
CCOC(=O)[C@@]12CN(C(=O)OC(C)(C)C)CC=C1N(Cc1ccc(OC)cc1)C(=O)[C@H]2CC(=O)N1CCN(C(=O)C2CC2)CC1 | -2 | 0 | 0 | 0 | 4
O=C(/C=C/c1ccccc1)Nc1ccc(N2CCCCC2)cc1 | 13* | 0 | 2 | 1 | 1
